Reference: PubChem BioAssay AID1900 (Broad Institute, 2009)
The campaign covered roughly 3,200 compounds. About 2,900 (91%) were called active.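 The calls were made as follows: active = fitted half-maximal effect concentration at most a set number of log units above the top dose; inactive = fitted half-maximal concentration further above the top dose.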 The set was probably picked from earlier hits. This is one part of the list. Entries with a potency or affinity are not part of this list.

Experiment: growth inhibition of control SK(-) GAS strain, dose response, counter-screen for streptokinase expression inhibitor project, luminescence, kanamycin, BacTiterGlo, confirmation (AID 1900)
Conditions: SK(-)GAS Streptococcus pyogenes + kanamycin, BacTiterGlo viability, 6 h; at 15 µM (top of the series)
In the case of `O=C(Nc1cccc(-c2nc3ccccc3[nH]2)c1)c1ccc(C(=O)Nc2cccc(-c3nc4ccccc4[nH]3)c2)cc1`, the activity change, negative = inhibition was -32.9% (active). In the case of `COc1cccc2sc(Nc3nnc(-c4ccccc4Cl)o3)nc12`, the activity change, negative = inhibition was -41.8% (active). In the case of `COc1ccccc1N=c1oc2cc(O)ccc2cc1C(N)=O`, the activity change, negative = inhibition was -48.9% (active). For `O=C(Nc1ccccc1Sc1ccccc1)c1ccccc1F`, the activity change, negative = inhibition was -63% (active). For `FC(F)Oc1ccccc1C1CC(c2ccc(Br)s2)Nc2ncnn21` (configuration not stated), the activity change, negative = inhibition was -52.4% (active). In the case of `N#C/C(=C\c1ccc(/C=C(/C#N)c2nn(CCO)c(N)c2C#N)cc1)c1nn(CCO)c(N)c1C#N`, the activity change, negative = inhibition was -56% (active). In the case of `CC(C)(C)c1csc(NNC(=O)c2ccc(Br)cc2)n1`, the activity change, negative = inhibition was -78.7% (active).
